# A number with no mark means an inactive call. How the calls were made is not given here.
# Molecular target: Pantothenate synthetase (Mycobacterium tuberculosis (strain ATCC 25618 / H37Rv)) (UniProt P9WIL5)
# Test: Coupled enzyme confirmation of inhibitors against recombinant Mtb PanC (AID 375);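 further: 0% = full reaction with vehicle and 100% = no enzyme background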
# Conditions: coupled enzyme assay; at 10 µM, active compounds read high
# Sequence of Pantothenate synthetase (Mycobacterium tuberculosis (strain ATCC 25618 / H37Rv)) (P9WIL5 whole entry, looked up): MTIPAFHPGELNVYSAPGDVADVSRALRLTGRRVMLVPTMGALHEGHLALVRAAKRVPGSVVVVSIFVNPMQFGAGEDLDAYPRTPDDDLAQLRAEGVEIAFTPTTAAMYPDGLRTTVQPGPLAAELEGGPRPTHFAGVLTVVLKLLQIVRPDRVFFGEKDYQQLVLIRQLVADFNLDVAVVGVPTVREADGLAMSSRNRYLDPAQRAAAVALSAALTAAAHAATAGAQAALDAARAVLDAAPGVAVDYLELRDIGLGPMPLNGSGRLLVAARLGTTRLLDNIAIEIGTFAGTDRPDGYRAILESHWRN
row,Structure (SMILES),inhibition [%]
1,O=C(NCC1CCCO1)c1ccc(C(=O)NCC2CCCO2)cc1 (stereo not drawn),0
2,COc1ccc(-n2c(Cc3cccn3C)nnc2SCC(=O)NCC2CCCO2)cc1 (stereo not drawn),11
3,CCCCOc1ccc(C(=O)CCN2CCCCC2)cc1,9
4,Cc1cc(NC(=O)CSc2nc3c(c(-c4cccnc4)c2C#N)CCC3)no1,0
5,CCOC(=O)N1CCN(C(=O)c2csc3c2CCCCC3)CC1,0
6,COc1ccc(C)cc1S(=O)(=O)N(C)CC(=O)Nc1ccc2c(c1)OCO2,0
7,Cc1ccc(S(=O)(=O)N2CCN(C(=O)CSc3nc4ccccc4c(=O)[nH]3)CC2)c(C)c1,2
8,CC1CC(C)CN(CCCNC(=O)COc2cc(=O)n(C)c3ccccc23)C1 (stereo not drawn),0
9,Cc1ccccc1NC(=O)C1CCCN(S(=O)(=O)c2cnc[nH]2)C1 (stereo not drawn),2
10,Cc1nnc(SCCn2c(N3CC(C)CC(C)C3)nc3c2c(=O)n(C)c(=O)n3C)s1 (stereo not drawn),0
11,C/C=C(\C)c1nnc(NC(=O)C(C)C)s1,1
12,COc1cccc(NC(=O)N2CCN(c3cccc(C)c3C)CC2)c1,0
13,CCCOc1ccc(-c2nnn(CC(=O)Nc3cccc(C(=O)OC)c3)n2)cc1,7
14,CC(=O)NCCn1ccc2ccccc21,0
15,Cc1cnc(C(=O)OCC(=O)Nc2ccc(Oc3ccccc3)cc2)cn1,0
16,Cc1ccc(C(C)C)c(OCc2nnc(SCC(=O)Nc3ncc(C)s3)n2C)c1,2
17,O=C(CSc1nc(-c2ccco2)cc(C(F)(F)F)n1)NCCCn1ccnc1,8
18,O=C(Nc1cccnc1)Nc1ccccn1,0
19,CCn1c2ccccc2c2cc(N)ccc21,0
20,O=C(CS(=O)CC(=O)Nc1cccc2c1CCCC2)Nc1ccc(F)cc1 (stereo not drawn),0
21,O=C(O)c1ccc2c(c1)N(Cc1ccccc1F)C(=O)c1ccccc1S2=O (stereo not drawn),0
22,Cc1cc(NC(=O)CSc2nc3ccccc3n2CC(=O)N2CCCCC2)no1,0
23,N[C@@H](Cc1ccc(O)c(I)c1)C(=O)O,6

# Source: PubChem BioAssay
